Several values for one entry are separate records, joined by “and”; a condition that tells them apart may be missing. Equal entries are not always repeated. Results filed as inconclusive are left out. A call without a number means that no potency is given here. The source holds several records for some structures; these can differ, active in one and inactive in another. Activity calls are given as the source filed them. Calls follow the shape of the dose curve; as a rule, active = well fitted cell-killing curve with a large enough effect in the repeat runs; inconclusive = weak or mixed curves; inactive = flat fitted curve, though single readings scatter.
test: qHTS assay to identify small molecule antagonists of the estrogen receptor beta (ER-beta) signaling pathway - cell viability counter screen (AID 1259382); conditions: ER-beta-UAS-bla HEK293T viability, CellTiter-Glo luminescence, 16 h; series mostly up to 92.4 µM; also: nearly all actives have a fitted effect of over 55% in size
How it was run: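 Agonist-stimulated (1nM E2) ER-beta-UAS-bla HEK293T cells are incubated with library compounds for 16 hr at 37C. Cell viability is then assessed in the reporter-assay wells by adding CellTiter-Glo and reading luminescence after 30 min.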
Potency is read from the fitted curve at half-maximal effect.

Row | SMILES | Potency
1 | CC(=O)Oc1ccccc1C(=O)O | inactive
2 | COc1ccccc1O | inactive
3 | COCCOCCOC | inactive
4 | COCC(C)N (centres undefined) | inactive
5 | NCCNc1cccc2ccccc12 | 24.3 µM (active) and 59.6 µM (active) and inactive
6 | C/C=C/c1ccc(O)c(OC)c1 | inactive
7 | Cc1cccc(Nc2cc(Cl)nc(SCC(=O)O)n2)c1C | inactive
8 | CCCCCCCCCCCCCC(=O)OC(C)C | inactive
9 | COc1cc(C=O)ccc1O | inactive
10 | COc1ccc(C(=O)c2ccccc2)c(O)c1 | inactive
11 | C1CNCCN1 | inactive
12 | COc1cc(O)c(C(=O)c2ccccc2)cc1S(=O)(=O)O | inactive
13 | COc1ccc(O)cc1 | inactive
14 | CC(O)COc1ccccc1 (centres undefined) | inactive
15 | NC(N)=NC(N)=NCCc1ccccc1 | inactive
16 | CC1=NN(c2ccccc2)C(=O)C1 | inactive
17 | O=c1c(-c2ccc(O)cc2)coc2cc(O)cc(O)c12 | inactive
18 | NC(=O)N1c2ccccc2C=Cc2ccccc21 | inactive
19 | Cc1cccc(C)c1O | inactive
20 | NC(=O)N/N=C/c1ccc([N+](=O)[O-])o1 | inactive
21 | CC(=O)c1ccc(S(=O)(=O)NC(=O)NC2CCCCC2)cc1 | inactive
22 | CN(C)Cc1cc(CN(C)C)c(O)c(CN(C)C)c1 | inactive
23 | Cc1ccc(O)c(-n2nc3ccccc3n2)c1 | inactive
24 | COC(=O)c1ccc(O)cc1 | inactive
25 | c1ccc2[nH]c(-c3cscn3)nc2c1 | inactive
26 | O=C1OC(c2ccc(O)cc2)(c2ccc(O)cc2)c2ccccc21 | inactive
27 | OCCCc1ccccc1 | inactive
28 | NC(=O)OCC(COC(N)=O)c1ccccc1 | inactive
29 | COc1cc2c(c(OC)c1OC)-c1ccc(OC)c(=O)cc1[C@@H](NC(C)=O)CC2 | inactive

Reference: PubChem BioAssay (Tox21)
